# Several values for one entry are separate records, joined by “and”; a condition that tells them apart may be missing. Identical values can stand only once. Results filed as inconclusive are left out. Where a call stands in place of a potency, no number is given. The source holds several records for some structures; these can differ, active in one and inactive in another. Activity calls are given as the source filed them. Unless noted, the call rests on the fitted dose curve; in most records, active means well fitted curve in the direction sought with a large enough effect in the repeat runs; inconclusive means weak or mixed curves; inactive means no such curve, though single readings can be large; an effect the other way counts as inactive or inconclusive.
# Tests used:
# [1] = biological target: Peroxisome proliferator-activated receptor delta (Homo sapiens) (UniProt Q03181); test: qHTS assay to identify small molecule agonists of the peroxisome proliferator-activated receptor delta (PPARd) signaling pathway (AID 743212; calls by dose curve)
# Chain of Peroxisome proliferator-activated receptor delta (Homo sapiens) (Q03181 whole entry, looked up): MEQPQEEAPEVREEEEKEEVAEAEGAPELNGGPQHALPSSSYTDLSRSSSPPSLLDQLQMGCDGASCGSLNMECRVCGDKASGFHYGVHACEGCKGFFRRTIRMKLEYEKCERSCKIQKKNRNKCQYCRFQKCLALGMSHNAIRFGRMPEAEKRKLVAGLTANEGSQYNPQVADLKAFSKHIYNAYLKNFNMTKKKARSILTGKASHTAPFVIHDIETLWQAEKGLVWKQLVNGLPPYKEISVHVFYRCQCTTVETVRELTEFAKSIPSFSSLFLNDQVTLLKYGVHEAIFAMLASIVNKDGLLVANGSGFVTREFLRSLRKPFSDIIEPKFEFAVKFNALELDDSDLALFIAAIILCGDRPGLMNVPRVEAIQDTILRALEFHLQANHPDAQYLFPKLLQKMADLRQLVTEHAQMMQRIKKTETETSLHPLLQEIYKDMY
# Summary of the method: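 A PPARd-bla HEK293H line with beta-lactamase under an Upstream Activator Sequence is treated with compounds at 37 C. Substrate loading for 2 h at room temperature precedes the fluorescence measurement.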
# [2] = qHTS assay to identify small molecule agonists of the farnesoid-X-receptor (FXR) signaling pathway - cell viability counter screen (AID 743218); further: nearly all actives have a fitted effect of over 45% in size; further: potency means the concentration at half of the fitted maximal effect
# Summary of the method: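 In GeneBLAzer FXR-UAS-bla HEK 293T cells, compounds act for 16 h at 37 C. Cell viability is then scored in the reporter wells by CellTiter-Glo, 30 min at RT, luminescence.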
# [3] = qHTS assay to identify small molecule antagonists of the farnesoid-X-receptor (FXR) signaling pathway - cell viability counter screen (AID 743221; active means well fitted cell-killing curve with a large enough effect in the repeat runs, not every such curve was filed as active; further: nearly all actives have a fitted effect of over 50% in size; further: potency means the concentration at half of the fitted maximal effect)
# Summary of the method: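 After a 5 h settling period, FXR-bla HEK 293T cells receive compound and chenodeoxycholic acid (50 uM final) and incubate 16 h at 37 C; CellTiter-Glo luminescence, read after 30 min at room temperature, reports cell viability.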
# [4] = biological target: Vitamin D3 receptor (Homo sapiens) (UniProt P11473); test: qHTS assay to identify small molecule agonists of the vitamin D receptor (VDR) signaling pathway (AID 743222; calls by dose curve)
# Chain of Vitamin D3 receptor (Homo sapiens) (P11473 whole entry, looked up): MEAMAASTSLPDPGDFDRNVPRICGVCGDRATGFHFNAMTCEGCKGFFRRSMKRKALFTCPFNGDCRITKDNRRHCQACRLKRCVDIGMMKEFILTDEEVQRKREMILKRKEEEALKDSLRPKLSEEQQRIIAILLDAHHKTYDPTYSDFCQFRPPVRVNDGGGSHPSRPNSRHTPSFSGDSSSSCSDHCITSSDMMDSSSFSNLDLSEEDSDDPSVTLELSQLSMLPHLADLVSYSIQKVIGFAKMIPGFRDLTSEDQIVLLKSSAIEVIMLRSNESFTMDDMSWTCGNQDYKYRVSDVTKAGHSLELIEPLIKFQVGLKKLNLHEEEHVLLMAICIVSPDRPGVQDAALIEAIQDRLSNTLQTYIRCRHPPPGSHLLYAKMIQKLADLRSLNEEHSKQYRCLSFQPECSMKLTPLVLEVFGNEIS
# Summary of the method: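 Agonist activity measured in VDR-bla reporter cells. Exposure 16 h, 37C, 5% CO2; detection by B/G FRET substrate, 2 h RT.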
# [5] = biological target: Vitamin D3 receptor (Homo sapiens) (UniProt P11473); test: qHTS assay to identify small molecule antagonists of the vitamin D receptor (VDR) signaling pathway (AID 743223; active means well fitted inhibition curve with a large enough effect in the signal ratio in the repeat runs, not every such curve was filed as active; the % refers to the signal ratio; further: potency means the concentration at half of the fitted maximal effect)
# Summary of the method: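 Reporter line VDR-bla; stimulus 1alpha,25-(OH)2 vitamin D3, 3 nM final; compound co-addition, 16 h 37C/5% CO2; LiveBLAzer B/G substrate 2 h RT; fluorescence intensity.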
# [6] = biological target: Peroxisome proliferator-activated receptor delta (Homo sapiens) (UniProt Q03181); test: qHTS assay to identify small molecule antagonists of the peroxisome proliferator-activated receptor delta (PPARd) signaling pathway (AID 743215; active means well fitted inhibition curve with a large enough effect in the signal ratio in the repeat runs, not every such curve was filed as active; the % refers to the signal ratio;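 further: cells stimulated with agonist L165041 at 300 nM final during compound exposure; series mostly up to about 62 µM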)
# Summary of the method: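 Antagonist-mode beta-lactamase reporter screen: HEK293H cells with UAS-bla under PPARd control, stimulated by 300 nM L165041 (final) alongside test compound for 17 h at 37 C, then FRET fluorescence after 2 h substrate incubation.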
# [7] = biological target: Bile acid receptor (Homo sapiens) (UniProt Q96RI1); test: qHTS assay to identify small molecule antagonists of the farnesoid-X-receptor (FXR) signaling pathway (AID 743217; active means well fitted inhibition curve with a large enough effect in the signal ratio in the repeat runs, not every such curve was filed as active; the % refers to the signal ratio; further: potency means the concentration at half of the fitted maximal effect)
# Chain of Bile acid receptor (Homo sapiens) (Q96RI1 whole entry, looked up): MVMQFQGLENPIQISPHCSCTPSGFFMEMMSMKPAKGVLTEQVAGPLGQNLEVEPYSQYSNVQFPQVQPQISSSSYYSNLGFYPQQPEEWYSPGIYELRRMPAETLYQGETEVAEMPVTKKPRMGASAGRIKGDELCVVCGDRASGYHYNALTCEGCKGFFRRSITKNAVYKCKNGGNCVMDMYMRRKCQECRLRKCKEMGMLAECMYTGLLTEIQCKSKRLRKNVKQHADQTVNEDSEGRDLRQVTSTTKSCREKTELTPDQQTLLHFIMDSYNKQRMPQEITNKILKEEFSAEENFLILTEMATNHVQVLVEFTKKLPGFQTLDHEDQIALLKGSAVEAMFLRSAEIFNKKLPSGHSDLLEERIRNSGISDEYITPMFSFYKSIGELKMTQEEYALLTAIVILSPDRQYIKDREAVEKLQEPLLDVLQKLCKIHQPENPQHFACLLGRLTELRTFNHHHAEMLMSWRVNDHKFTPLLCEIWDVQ
# Summary of the method: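 Beta-lactamase reporter under UAS control in HEK 293T cells; compound exposure 16 h at 37 °C in the presence of chenodeoxycholic acid (50 uM final); signal from B/G FRET substrate after 2 h at room temperature.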
# [8] = qHTS assay to identify small molecule antagonists of the peroxisome proliferator-activated receptor delta (PPARd) signaling pathway - cell viability counter screen (AID 743213); further: nearly all actives have a fitted effect of over 50% in size
# Summary of the method: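 Same-well viability: cells pre-incubated 5 h, dosed with compound plus 300 nM L165041, kept 17 h at 37 C, FRET substrate 2 h RT, then CellTiter-Glo 30 min RT and luminescence.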
# [9] = biological target: Bile acid receptor (Homo sapiens) (UniProt Q96RI1); test: qHTS assay to identify small molecule agonists of the farnesoid-X-receptor (FXR) signaling pathway (AID 743220; active means well fitted activation curve with a large enough effect in the signal ratio in the repeat runs, not every such curve was filed as active; the % refers to the signal ratio)
# Summary of the method: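 Beta-lactamase reporter under UAS control in GeneBLAzer FXR HEK 293T cells (5000/well) measured with LiveBLAzer FRET substrate after 2 h at room temperature. Compound exposure lasted 16 h at 37C.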
SMILES,outcome [1],Potency [2],Potency [3],outcome [4],Potency [5],Potency [6],Potency [7],Potency [8],outcome [9]
COP(=O)(OC)OC(Br)C(Cl)(Cl)Br (configuration not stated),inactive,inactive,inactive,inactive,inactive,,,,
CCC(=O)O[C@@H]1C=C2CCC3C(CCC4(C)C3CC[C@@H]4OC(=O)CC)C2CC1 (some centres not stated),inactive,inactive,inactive,inactive,,inactive,,,
CCC(C)(C)c1ccc(O)c(C(C)(C)CC)c1,inactive,inactive and 24.5 µM (active),19.5 µM (active),,12.2 µM (active) and 17.4 µM (active),inactive,,,
O=P(OCC(Br)CBr)(OCC(Br)CBr)OCC(Br)CBr (configuration not stated),inactive,,inactive,,,,46.5 µM (active),,
COc1cc(CC(C)N)c(OC)cc1Br (configuration not stated),inactive,inactive,,,,inactive,,,
C=CCc1ccc(OC(=O)Cc2ccccc2)c(OC)c1,inactive,inactive,inactive,,,,,,
O=C(NC(=O)c1cc(F)c(F)cc1Cl)Nc1cc(F)ccc1N1CCC(C(=O)O)CC1,inactive,inactive,,,inactive,inactive,,inactive,
CC(C)CCCCCCCOC(=O)c1ccccc1C(=O)OCCCCCCCC(C)C,,inactive,inactive,inactive,inactive,,inactive,inactive,inactive
CCC1(CCC(C)C)C(=O)NC(=O)NC1=O,inactive,,,,,inactive,,inactive,inactive
C=CCSSCC=C,inactive,inactive,inactive,,inactive,inactive,,,
Nc1c(Br)cc(Br)c2c1C(=O)c1ccccc1C2=O,inactive,,inactive,inactive,inactive,inactive,,inactive,
OCCCl,inactive,inactive,inactive,inactive,inactive,,inactive,inactive,inactive
C=C(Cl)Cl,inactive,inactive,inactive,,,inactive,,,
C[C@]12C=CC3=C4CCC(=O)C=C4CC[C@H]3[C@@H]1CC[C@@H]2O,,inactive,,,,,,,
COc1ccccc1N1CCNCC1,inactive,inactive,inactive,,inactive,inactive,inactive,,inactive
O=C(O)CCCOc1ccc(Cl)cc1Cl,,,inactive,inactive,,,,inactive,
O=S(=O)(c1ccccc1)c1ccccc1,inactive,inactive,inactive,,,inactive,inactive,,
CC(C)OC(=O)Cc1ccccc1,,inactive,inactive,inactive,inactive,,,inactive,

SMILES,outcome [1],Potency [2],Potency [3],outcome [4],Potency [5],Potency [6],Potency [7],Potency [8],outcome [9]
O=C(O)c1ccc(=O)[nH]c1,,inactive,,,inactive,,,inactive,
CCCCNC(=O)OCC#CI,,,,,,,inactive,,inactive
CCCSP(=S)(OCC)Oc1ccc(SC)cc1 (configuration not stated),inactive,inactive,inactive,inactive,inactive,,inactive,,
Nc1cccc2ccccc12,inactive,inactive,,,,inactive,,,
O=C(N/N=C/c1ccc([N+](=O)[O-])o1)c1cc([N+](=O)[O-])cc([N+](=O)[O-])c1O,inactive,inactive,inactive,inactive,inactive,inactive,inactive,,
O=C(O)C(F)(F)C(F)(F)C(F)(F)C(F)(F)C(F)(F)C(F)(F)C(F)(F)C(F)(F)F,,,inactive,inactive,inactive,,inactive,inactive,inactive
CC(=O)NNc1ccccc1,,,,,inactive,,inactive,,inactive
CC(Cc1ccccc1)NCc1ccccc1Cl (configuration not stated),inactive,,inactive,inactive,inactive,inactive,,inactive,
Clc1ccc2ccccc2c1,inactive,inactive,,,,inactive,inactive,,inactive
NP(N)(=O)NC(=O)c1ccc(F)cc1,inactive,inactive,inactive,inactive,,inactive,,,
Nc1ccc2c(c1)Cc1ccccc1-2,inactive,inactive,,inactive,inactive,inactive,,inactive,
CC(C)(C)OOC(C)(C)CCC(C)(C)OOC(C)(C)C,,inactive,inactive,,,,,inactive,
CN[C@@H](C)[C@H](O)c1ccccc1,inactive,,inactive,inactive,inactive,inactive,inactive,,inactive
Clc1ccc(Cl)c(Cl)c1,,inactive,inactive,,inactive,,,,
O=C(O)C(Cl)(Cl)Br,inactive,inactive,,inactive,inactive,inactive,inactive,,inactive
O=C(N[C@H]1CN2CCC1CC2)c1ccc2c(c1)OCCO2,inactive,inactive,,,inactive,,,inactive,
O=C(O)COc1cc(Cl)c(Cl)cc1Cl,,inactive,inactive,inactive,inactive,inactive,inactive,inactive,
CN1CC[C@]23c4c5ccc(O)c4O[C@H]2[C@@H](O)CC[C@H]3[C@H]1C5,,inactive,inactive,inactive,inactive,,,inactive,

# From PubChem BioAssay (Tox21)
